This excerpt belongs to a sample that is enriched for hits.
Pf apPOL block – Pf-apPOL inhibitors, biochemical, fluorescence; Recombinant Pf-apPOL, molecular beacon fluorescence, 1.5 h; inhibition, % at 10 µM; hit rate 0.25% among 210,000; AID 1794808, 2022
mHTT CaM bind – mutant huntingtin-calmodulin interaction inhibitors – biochemical, AlphaScreen, primary screen. inhibition, % at 15 µM. hit rate 3.6% among 190,000. P42858. AlphaScreen His-mHTT/GST-CaM binding, luminescence;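 also: 0% = both proteins with DMSO and 100% = one protein alone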
Active calls of the source: *; / = no result shown. Rule as the data show it: active = inhibition above about 50%; inactive = the rest.

SMILES | Pf apPOL block | mHTT CaM bind
Cc1ccccc1OCC(=O)N1CCN(C2=CC3=NCC(C)N3C=N2)CC1 (stereo unspecified) | 1 | 100*
O=C(c1cc(=O)c2ccccc2o1)N1CCC(CSC2=NCCS2)CC1 | -10 | 1
CC(C)(C)c1cc(S)cc(C(C)(C)C)c1O | / | 13
O=C(C[C@H]1C(=O)N(c2ccc(Br)cc2)C[C@@H]1Cc1ccccc1)Nc1ccccc1 | -5 | 51*
CN1CCN(CC(O)COc2ccc(C34CC5CC(CC(C5)C3)C4)cc2)CC1 (stereo unspecified) | 6 | 96*
Cc1ccc(CNS(=O)(=O)c2ccc3[nH]c4c(c3c2)CCCCC4)cc1 | -10 | 10
O=C(NCCCCc1ccccc1)c1ccc(Cl)cc1 | -6 | -19
CNc1nccc(N2CCC(CC(=O)NCC(C)C)CC2)n1 | -4 | -3
COc1ccc(C2CC(c3ccc(Cl)c(Cl)c3)Nc3nc(N)nn32)cc1OC (stereo unspecified) | 2 | 29
COc1ccccc1CC(=O)N1CCN(C2=CC3=NCC(C)N3C=N2)CC1 (stereo unspecified) | -4 | 15
COc1cc(C(CCN2CCCC(C)C2)c2c(OC)cc(OC)c3c(C)cc(=O)oc23)cc(OC)c1OC (stereo unspecified) | -11 | 14
COc1ccc(C(=O)NC(Nc2ccc([N+](=O)[O-])cc2)C(Cl)(Cl)Cl)cc1 (stereo unspecified) | 2 | 48
COc1ccc(-c2ccc(C(=O)N3CCCCC3)s2)c(OC)c1OC | -8 | 0
COc1ccccc1-c1ccc(C=CC(=O)c2ccco2)o1 | -9 | 58*
CC(=O)NC1C(O)OC(CO)C(O)C1O (stereo unspecified) | -16 | /
O=C(c1cccnc1N1CCNC(c2ccccc2)C1)N1CCN(c2ncccn2)CC1 (stereo unspecified) | -1 | -1
Cc1ccc(S(=O)(=O)N2CCC(=O)N([C@H](COCc3cccc(Cl)c3)Cc3ccccc3)CC2)cc1 | -5 | 20
CCOc1cc(C(Nc2ccccn2)c2ccc3cccnc3c2O)ccc1OC (stereo unspecified) | -6 | 100*
COc1cc(C2Nc3ccccc3NC3=C2C(=O)CC(c2ccc(C)cc2)C3)cc(Cl)c1O (stereo unspecified) | 13 | 62*
N=C1S/C(=C\c2cc3c(cc2Cl)OCO3)C(=O)N1c1nccs1 | 11 | 11
Cc1nc2c(NC(=O)c3ccc(C(F)(F)F)s3)cccn2n1 | 0 | -4
Cn1c2ccc([N+](=O)[O-])cc2c2nc3ccccc3nc21 | -4 | 6
COc1ccc(NC(=O)c2cc(S(=O)(=O)N3CCc4ccccc43)ccc2F)cc1 | -5 | -1
CC1Cc2nc(SCC(=O)NCCc3ccccc3)n(Cc3ccccc3)c(=O)c2S1 (stereo unspecified) | 1 | 12
Cc1cc(C)c2cc(C(=O)NCCSCc3ccco3)[nH]c2c1 | -1 | /
SMILES | Pf apPOL block | mHTT CaM bind
COc1cccc(C2=NC(C)(C)NC(c3ccccc3O)C2)c1 (stereo unspecified) | -3 | 65*
Cc1ccc([C@H]2C[C@@H](n3cc(C4CC4)nn3)[C@H](O)CN2Cc2cccs2)cc1 | -1 | 32
CC(C)NC(=O)Cn1cccc1-c1nc(-c2ccccc2)cs1 | -1 | -3
COc1ccccc1N1C(=O)CC(N(C)Cc2ccccc2)C1=O (stereo unspecified) | 16 | 0
O=C(Nc1ccccc1)C1CCCN(c2cnn(Cc3ccccc3)c(=O)c2)C1 (stereo unspecified) | -2 | 3
Cc1ccc(C(NC(=O)C(C)C)c2ccc3cccnc3c2O)cc1 (stereo unspecified) | 2 | 100*
O=S(=O)(Nc1ccccc1)c1ccc2[nH]c3c(c2c1)CCCCC3 | -6 | 100*
Cc1ccc2c(c1C)-n1cccc1C1(CCN(C(=O)Cc3ccc(Cl)cc3)CC1)N2 | -7 | 34
O=C(O)C1Nc2ccc([N+](=O)[O-])cc2C2C=CCC12 (stereo unspecified) | 3 | -1
Cc1ccc(-c2nc(C(=O)Nc3ccc(Cl)cc3)cs2)n1C | -5 | -7
COc1ccc(NC(=O)C2CCCN(C(=O)c3cccc(C)c3)C2)cc1OC (stereo unspecified) | -10 | 30
COc1cccc(C(=O)Oc2cc(C)c3c(c2)OC(=Cc2ccncc2)C3=O)c1 | -6 | 8
Cc1onc(-c2c(Cl)cccc2Cl)c1C(=O)NCc1csc2ccccc12 | -6 | /
O=c1oc(/C=C/c2cccc([N+](=O)[O-])c2)nc2cc(Cl)ccc12 | -2 | 20
Cc1ccc(C)c(S(=O)(=O)N=C(c2ccc(Cl)cc2)N(C)C)c1 | -2 | 8
CC(C)(Oc1ccc(Cl)cc1)C(=O)Nc1nnc(C2CC(=O)N(c3ccccc3)C2)o1 (stereo unspecified) | -35 | 98*
COc1cc(C2c3c(-c4ccc(F)cc4)n[nH]c3C(=O)N2c2ccccc2)ccc1O (stereo unspecified) | -1 | 78*
Cc1ccccc1CN1C(=O)/C(=C/C(=O)NCCc2ccccc2)Sc2ccccc21 | -16 | 51*
CCc1nc(-c2ccc(C(=O)N3CCc4ccccc4C3)cc2)cs1 | -1 | 60*
CC(=O)Nc1ccc(-c2noc(C3CCCN(C(=O)c4ccc(C#N)cc4F)C3)n2)cc1 (stereo unspecified) | -4 | -5
O=C(Nc1cc(F)ccc1F)N1CCn2cccc2C1Cc1ccccc1 (stereo unspecified) | -2 | -2
COc1ccc(OCC(=O)Nc2cccc(-c3nc4ncccc4o3)c2)cc1 | 5 | 3
O=C(Nc1ccccc1F)C1=CC(=O)C2C=CC=CC2O1 (stereo unspecified) | 5 | 2
O=C(O)c1ccc(NC(CSCc2cccc(Cl)c2)C(=O)O)c([N+](=O)[O-])c1 (stereo unspecified) | -5 | 1
N#Cc1cccc(-c2cn3c(n2)N(C(=O)c2ccccc2)CCC3)c1 | 0 | 8
SMILES | Pf apPOL block | mHTT CaM bind
COc1cc(Cl)c(C)cc1NC(=O)c1cccnc1 | 97* | -5
CCc1ccc(-n2[nH]c3c(cnc4ccc(C(=O)N5CCCC5)cc43)c2=O)cc1 | 4 | -4
CCOC(=O)COc1ccc2c(c1)OC(=CC=Cc1ccccc1)C2=O | -2 | 11
Cc1ccc2nc3c(C(=O)N4CCN(Cc5ccccc5)CC4)cccn3c(=O)c2c1 | -3 | 84*
Cc1c(Cl)cccc1S(=O)(=O)NCCC1CCN(C(=O)c2ccc(F)cc2)CC1 | -2 | 51*
CS(=O)(=O)N1CCCC(C(=O)Nc2nccs2)C1 (stereo unspecified) | -3 | -7
Cn1c(=O)oc2cc(-c3noc(-c4cc(F)ccc4F)n3)ccc21 | 1 | -9
COc1ccc(-c2cc3nc4c(c(=O)n3[nH]2)CN(C(=O)c2ccc(C)c(F)c2)CC4)cc1 | 41 | 80*
N#CC1=C(N)SC(N)=C(C#N)C1c1ccc(Cl)c(Cl)c1 | -2 | 98*
O=C(Nc1ccc2c(c1)OCCO2)N1CCC2(CC1)Nc1ccccc1-n1cccc12 | 4 | 62*
CC(NC(=O)c1cn2ccccc2n1)c1cccnc1 (stereo unspecified) | 0 | -3
CCc1ccccc1NC(=O)CCC1CCN(c2cc(NC3CC3)ncn2)CC1 | -5 | 0
CS(=O)(=O)N1CCN(C(=O)c2cc(-c3ccco3)[nH]n2)CC1 | 0 | -9
CC(=NCCCN1CCOCC1)c1c(-c2ccccc2)[nH]n(-c2nc3ccccc3s2)c1=O | -3 | 51*
CCn1ccc2oc(C)c(C(=O)N3CCN(c4ccc(Cl)cc4)CC3)c2c1=O | -5 | 37
COc1cc(OC)c(OC)cc1CNc1ccc([N+](=O)[O-])cc1C | -10 | 4
CCc1ccccc1NC(=O)c1ccccc1Br | -3 | -5
O=C1C2C3c4ccccc4C(c4ccccc43)C2C(=O)N1c1ccc(Cl)cn1 (stereo unspecified) | 1 | 1
O=C1/C(=C/c2ccco2)CC2CC1C/C(=C\c1ccco1)C2=O | 2 | 47
CCCCOc1cccc(NC(=O)CSc2cccc3cccnc23)c1 | 0 | 0
CCn1c2c(c3ccccc31)CN(C(=O)c1ccc(C#N)cc1)CC2 | -4 | 54*
CC(Oc1ccccc1)C(=O)NCCc1ccc(S(N)(=O)=O)cc1 (stereo unspecified) | 86* | 25
CC(C(=O)NC1CC1)C1CCN(S(=O)(=O)c2cccs2)CC1 (stereo unspecified) | -3 | -11
O=C(O)CNC(=O)/C(=C\c1ccc2c(c1)OCO2)NC(=O)c1ccccc1Br | 3 | 1
CCc1cccc(C)c1N(C(=O)Cn1c(C(C)O)nc2ccccc21)C(C)COC (stereo unspecified) | -20 | 34

Compound activity (PubChem BioAssay)
